According to ChEMBL document CHEMBL4513216, “Probing the Open Global Health Chemical Diversity Library for Multistage-Active Starting Points for Next-Generation Antimalarials” (ACS Infect Dis, 2020):
In all, about 69,000 compounds went through this assay and about 8,600 (12%) showed an effect of 50% or more. The entries come from a sample that favours strong results as a whole.

What follows are molecules tested on Plasmodium berghei (assay: Screen against P. berghei liver stage (PbLuc), transformed with Luciferase, at 10uM). Details: tested at 10 uM.
Type: functional, HepG2
`CC(C)(CN1CCC2(CCNCC2)CC1)N1CCOCC1` was tested, and the INHIBITION was -22.1%.
Molecule `CN(C)C(=O)Cn1cc(C(=O)N2CCCc3cccc(F)c32)nn1` has an INHIBITION of 28.6%.
`CO[C@H]1CCN(S(=O)(=O)c2cccs2)[C@H]1Cc1cccnc1` gave an INHIBITION of -5.05%.
With `CN(Cc1nnc2n1CCC2)C(=O)c1ccc2c(c1)CCO2` the INHIBITION was 26.4%.
With `CC(Cn1ccnc1)NC(=O)N1CCN(Cc2ccco2)CC1` (stereo not drawn) the INHIBITION was -13.65%.
`CC(=O)N1CCC2(CC1)CCN(C(=O)c1ccc(F)c(C(F)(F)F)c1)C2` gave an INHIBITION of 12.4%.
`O=C(c1ccccc1)N1CC[C@H]2C[C@H](c3nnc(C4CC4)o3)O[C@@H]2C1` gave an INHIBITION of 38.5%.
`CCc1noc(CN(C)C(=O)c2ccnc(OC3CCC3)c2)n1` was tested, and the INHIBITION was 55.4%.
Work on `COc1cc(N2CCC3(CCCN(C(=O)c4cccnc4)C3)C2)ncn1` (stereo not drawn) yielded an INHIBITION of 19.8%.
`CCn1ccnc1CN1CCOC(Cn2cccn2)C1` (stereo not drawn) showed an INHIBITION of 37.9%.
For `CCc1sc(-c2nnc(CNCCn3cc(C)cn3)o2)cc1C`, the INHIBITION was 30.8%.
`CC(C)c1noc(C(C)N2CCN(CCCN3CCCC3=O)CC2)n1` (stereo not drawn) showed an INHIBITION of -38.7%.
Work on `Cc1cc(-c2nccs2)nc(C2CCN(Cc3ccncc3)CC2)n1` yielded an INHIBITION of 26.7%.
Work on `CCc1nccn1C1CCCN(C(=O)c2ccnc(N(C)C)c2)C1` (stereo not drawn) yielded an INHIBITION of 65.85%.
For `CCOc1cccc(C(=O)Nc2ccn(CC)n2)c1`, the INHIBITION was -35.4%.
For `CC(N1CCN(C(=O)NCc2cccc(C#N)c2)CC1)C(F)(F)F` (stereo not drawn), the INHIBITION was 56.7%.
With `Cc1cnn(CC2CN(c3ccc(C#N)cn3)CCO2)c1` (stereo not drawn) the INHIBITION was 21%.
Molecule `CC(C)c1noc(CCNC(=O)N2CCC(O)(C(F)(F)F)C2)n1` (stereo not drawn) has an INHIBITION of 36.5%.
In the case of `COc1ccc(OC)c(CNc2nnc(C(C)(C)C)o2)c1`, the INHIBITION is reported as -10.9%.
With `Cc1cc(C)n(CC2CN(CC(=O)NC3CCCCC3)CCO2)n1` (stereo not drawn) the INHIBITION was 8.64%.
With `Cc1ccc(NC2CCN(C(=O)C(C(C)C)n3cncn3)CC2)nn1` (stereo not drawn) the INHIBITION was 31.2%.
`COc1cccc(-n2cc(-c3ccnc(N[C@H](CO)C(C)C)n3)cn2)c1` gave an INHIBITION of 5.8%.
For `Cc1noc(CCCC(=O)NC(C)c2ccccn2)n1` (stereo not drawn), the INHIBITION was 13.9%.
With `CC(C)(C)c1ccc(C2(C(=O)NCCCS(C)(=O)=O)CC2)cc1` the INHIBITION was 43.5%.
`CN(CCCc1cnn(C)c1)Cc1cc2n(n1)CCCN(C)C2` gave an INHIBITION of 65.7%.
In the case of `Cc1cccc(C(=O)NCc2ccc(N3CCCCC3)nc2)n1`, the INHIBITION is reported as 8.48%.
`Cn1cc(NC(=O)c2cccc(C(F)(F)F)c2)c(=O)n(C)c1=O` was tested, and the INHIBITION was 15%.
Work on `c1cncc(CN2CCCn3nnc(CN4CCCCC4)c3C2)c1` yielded an INHIBITION of 16.8%.
For `CC(C(=O)NCc1ccc(N2CCCC2)nc1)S(C)(=O)=O` (stereo not drawn), the INHIBITION was 45.7%.
`O=C(CSc1ccc2c(c1)OCCO2)NS(=O)(=O)c1ccccc1F` gave an INHIBITION of 68.2%.
With `Cn1cc2ncn(CCNc3cccnc3)c(=O)c2n1` the INHIBITION was 31.6%.
`CN(CCCc1cnn(C)c1)Cc1cc2n(n1)CCNC2` showed an INHIBITION of 52.6%.
For `C[C@@H]1C[C@@H]2CCN(Cc3ccccn3)C[C@H]2O1`, the INHIBITION was 55.5%.
With `CCn1c(C(=O)N2CCN(CC(C)O)CC2)cc2ccccc21` (stereo not drawn) the INHIBITION was 35.7%.
Work on `CS(=O)(=O)N1C[C@H]2CC[C@@H](C1)N(C(=O)Cn1nc3ccccc3n1)C2` yielded an INHIBITION of 21.7%.
For `Cn1c(C2CC2)nc2c1CCN(Cc1nc3ccccc3s1)C2`, the INHIBITION was 43.5%.
`Cc1nnc(CN2CCCC(c3noc(C4CC4)n3)C2)o1` (stereo not drawn) showed an INHIBITION of -36.3%.
For `COCCC(=O)N1CCC(C(=O)c2cc(C)cnc2N)CC1`, the INHIBITION was -26.2%.
In the case of `CC(=O)N1CCC(Cc2cnc(-c3c(C)n[nH]c3C)cn2)C1` (stereo not drawn), the INHIBITION is reported as 36.4%.
Molecule `Cc1cnn(CC2CCN(CC(O)c3ccccc3Cl)CC2)c1` (stereo not drawn) has an INHIBITION of 57.2%.
With `CCN1CCOCC2(CCCN(C(=O)c3ccccc3F)C2)C1` (stereo not drawn) the INHIBITION was -60.3%.
`O=C(CN1CCCC(c2noc(C3CC3)n2)C1)N1CCCC1` (stereo not drawn) gave an INHIBITION of 15.6%.
`Cc1ccc(C(=O)NC2CCN(C(=O)Nc3ccccn3)CC2)s1` gave an INHIBITION of -21.9%.
`Cc1noc(C)c1CN(C)c1nc(C2CCCC2)nc2c1cnn2C` was tested, and the INHIBITION was 20%.
With `CN(C)C(=O)[C@@]12CCO[C@@H]1CCN(Cc1ccc3c(c1)OCO3)C2` the INHIBITION was 76.2%.
`NC(=O)C1(CCCc2ccccn2)CCCN(Cc2ccncc2)C1` (stereo not drawn) was tested, and the INHIBITION was 54.5%.
With `COc1cccc(OC2CN(C(=O)CCn3cnc4ccccc43)C2)c1` the INHIBITION was 70%.
`CCCc1cc(N2CCC(NCCc3ccc(O)cc3)CC2)nc(C)n1` was tested, and the INHIBITION was 30.3%.
Molecule `CN(Cc1nc(N)nc(N(C)C)n1)Cc1cccc2ccccc12` has an INHIBITION of -57.5%.
With `CC1CCc2n[nH]c(C(=O)NCCCc3ccccn3)c2C1` (stereo not drawn) the INHIBITION was -41.8%.
Work on `CC(C#N)(NC(=O)c1ccc(C#N)cc1)C1CC1` (stereo not drawn) yielded an INHIBITION of 2.45%.
In the case of `CN(C)C(=O)CN1C[C@H]2CC[C@@H](C1)N(Cc1ccccc1OCCO)C2`, the INHIBITION is reported as 59.7%.
Molecule `Clc1ccc(C2(CNC3=NCCN3)CCCC2)cc1` has an INHIBITION of 68.2%.
